This is an account of results in PubChem BioAssay (EPA / NIEHS).

Each structure is given as a SMILES string. Records with an inconclusive call do not appear. The source made the active and inactive calls. The calls were made as follows, unless noted: active = hit-call score of the fitted dose curve at least 0.9, where 1 is the maximum; inactive = score below 0.9.

The target of assay [1] is human Retinoid X Receptor beta (RXRb), RXRB (gene 6257) (UniProt P28702). The experiment in a line: ATG_RXRb_TRANS: Attagene TRANS-FACTORIAL HepG2 Assay for human Retinoid X Receptor beta (RXRb) (AID 2283013; active = hit-call score of the fitted dose curve at least 0.9, where 1 is the maximum). In short, it runs like this: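 Readout is reporter transcript induction after 24 h dosing. It is measured by RT-PCR of total RNA followed by fluorescent capillary electrophoresis. HepG2 liver cells carry transfected multiple reporter units driven by an exogenous RXRb-Gal4 fusion; activity is relative to DMSO.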
Sequence of human Retinoid X Receptor beta (RXRb), RXRB (gene 6257) (P28702 whole entry, looked up, the tested form may be a part): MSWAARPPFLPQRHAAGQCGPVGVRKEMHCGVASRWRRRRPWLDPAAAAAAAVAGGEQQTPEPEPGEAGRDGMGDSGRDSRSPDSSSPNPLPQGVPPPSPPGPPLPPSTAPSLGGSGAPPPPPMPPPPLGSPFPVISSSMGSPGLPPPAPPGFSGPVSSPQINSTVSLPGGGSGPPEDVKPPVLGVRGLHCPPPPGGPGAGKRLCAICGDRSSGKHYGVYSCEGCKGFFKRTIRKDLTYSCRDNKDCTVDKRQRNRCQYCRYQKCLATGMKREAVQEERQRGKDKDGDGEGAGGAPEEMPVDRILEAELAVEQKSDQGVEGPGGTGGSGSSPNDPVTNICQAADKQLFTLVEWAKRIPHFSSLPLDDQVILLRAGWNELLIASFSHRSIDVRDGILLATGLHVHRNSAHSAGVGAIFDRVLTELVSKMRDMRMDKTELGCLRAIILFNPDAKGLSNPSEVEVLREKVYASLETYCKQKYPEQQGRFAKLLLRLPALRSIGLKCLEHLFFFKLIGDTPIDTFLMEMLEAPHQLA

Read-out in assay [2]: E-selectin (Homo sapiens) (UniProt P16581)
The assay is described as follows: BSK_3C_Eselectin: BioMAP Diversity Plus: 3C Assay for Eselectin Biomarker Activity (AID 2283015).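 As to outcome: cell surface E-selectin protein quantified by ELISA 24 h after dosing.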 The conditions noted are these: primary human endothelial cells (HUVEC); actives raise or lower the signal. In short, it runs like this:
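Primary human umbilical vein endothelial cells (3C system) were dosed with chemical and cell-surface E-selectin measured by ELISA 24 h later. Bidirectional curve fitting used DMSO as negative control and baseline.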

Read-out in assay [3]: Interleukin-1 alpha (IL1a), IL1A (gene 3552)
The assay is described as follows: BSK_BE3C_IL1a: BioMAP Diversity Plus: BE3C Assay for Interleukin-1 alpha (IL1a) Biomarker Activity (AID 2283016). The conditions noted are these: primary human bronchial epithelial cells; actives raise or lower the signal. In short, it runs like this: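 IL-1a measured by ELISA after 24 h treatment of human primary bronchial epithelial cells, with gain or loss of signal fitted versus DMSO. Parallel cultures stained with SRB gauge overt cytotoxicity.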

Read-out in assay [4]: Monocyte Chemoattractant Protein-1 (MCP1), CCL2 (gene 6347)
The assay is described as follows: BSK_3C_MCP1: BioMAP Diversity Plus: 3C Assay for Monocyte Chemoattractant Protein-1 (MCP1) Biomarker Activity (AID 2283017). The conditions noted are these: primary human endothelial cells (HUVEC); actives raise or lower the signal. In short, it runs like this:
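Primary human umbilical vein endothelial cells (3C system) were exposed to test chemical for 24 h, after which MCP-1 was quantified by ELISA. Activity was fitted bidirectionally against DMSO as negative control and baseline.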

Read-out in assay [5]: Monocyte Chemoattractant Protein-1 (MCP1), CCL2 (gene 6347)
The assay is described as follows: BSK_4H_MCP1: BioMAP Diversity Plus: 4H Assay for Monocyte Chemoattractant Protein-1 (MCP1) Biomarker Activity (AID 2283018). As to conditions: primary human endothelial cells (HUVEC); actives raise or lower the signal. In short, it runs like this: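 ELISA of MCP-1 (CCL2) 24 h after chemical dosing of HUVEC in the BioMAP 4H system. Gain or loss versus DMSO fitted; parallel SRB staining (560 nm) tracked overt cytotoxicity.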

Read-out in assay [6]: Human Leukocyte Antigen - DR isotype (HLADR), HLA-DRA (gene 3122)
The experiment in a line: BSK_3C_HLADR: BioMAP Diversity Plus: 3C Assay for Human Leukocyte Antigen - DR isotype (HLADR) Biomarker Activity (AID 2283019). The conditions noted are these: primary human endothelial cells (HUVEC); actives raise or lower the signal. In short, it runs like this: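 Primary human umbilical vein endothelial cells (3C system) were dosed with compound and cell-surface HLA-DR was quantified by ELISA at 24 h. Activity was fitted bidirectionally against DMSO as negative control and baseline.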

Read-out in assay [7]: Interleukin-8 (IL8), CXCL8 (gene 3576)
The experiment in a line: BSK_3C_IL8: BioMAP Diversity Plus: 3C Assay for Interleukin-8 (IL8) Biomarker Activity (AID 2283020). As to conditions: primary human endothelial cells (HUVEC); actives raise or lower the signal. In short, it runs like this: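 IL-8 was measured by ELISA in HUVEC cultures 24 h after chemical dosing, with gain or loss of signal fitted relative to DMSO. Parallel SRB total-protein staining tracked overt cytotoxicity.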

Read-out in assay [8]: Monokine induced gamma interferon (MIG), CXCL9 (gene 4283)
The experiment in a line: BSK_3C_MIG: BioMAP Diversity Plus: 3C Assay for Monokine induced gamma interferon (MIG) Biomarker Activity (AID 2283021). The conditions noted are these: primary human endothelial cells (HUVEC); actives raise or lower the signal. In short, it runs like this: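 ELISA measurement of MIG in human umbilical vein endothelial cells 24 h after treatment. Cytotoxicity tracked by SRB staining in parallel cultures; gain or loss of signal fitted relative to DMSO.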

Assay [9] addresses human Vitamin D Receptor (VDR), VDR (gene 7421) (UniProt P11473). The experiment in a line: ATG_VDR_TRANS: Attagene TRANS-FACTORIAL HepG2 Assay for human Vitamin D Receptor (VDR) (AID 2283022; active = hit-call score of the fitted dose curve at least 0.9, where 1 is the maximum). In short, it runs like this:
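HepG2 cells were transiently transfected with multiple GAL4-UAS reporter units, so signal reflects exogenous chimeric receptor-Gal4 activity. After 24 h compound exposure, reporter mRNA was measured by RT-PCR, fluorescent labelling and capillary electrophoresis, fitted for gain of signal versus DMSO.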

Assay [10] can be described thus: BSK_3C_SRB: Viability Assessment in the BioMAP Diversity Plus: 3C Assay (AID 2283023).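 Also: fitted both ways against DMSO so a hit may be signal rise or drop.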 The conditions noted are these: primary human endothelial cells (HUVEC). In short, it runs like this: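 Primary human umbilical vein endothelial cells in the 3C system were read 24 h after compound dosing. Total protein was stained with 0.1% sulforhodamine B after 10% TCA fixation and read at 560 nm, with bidirectional fitting against DMSO as baseline.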

Read-out in assay [11]: Matrix Metallopeptidase 1 (MMP1), MMP1 (gene 4312)
The experiment in a line: BSK_BE3C_MMP1: BioMAP Diversity Plus: BE3C Assay for Matrix Metallopeptidase 1 (MMP1) Biomarker Activity (AID 2283024). As to conditions: primary human bronchial epithelial cells; actives raise or lower the signal. In short, it runs like this:
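ELISA measurement of MMP-1 after 24 h compound exposure of primary human bronchial epithelial cells. Changes in either direction fitted relative to DMSO; parallel SRB staining checked overt cytotoxicity.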

The nature of assay [12]: BSK_3C_Vis: BioMAP Diversity Plus: 3C Assay for Morphology Visualization (AID 2283025).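 Also: fitted both ways so gain or loss versus DMSO counts.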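 As to AC50: light microscopy image of cell morphology used as background control.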 The conditions noted are these: primary human endothelial cells (HUVEC). In short, it runs like this: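 Light-microscopy visualization of HUVEC cultures at 24 h post-treatment, with DMSO as baseline for bidirectional fitting.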
Read-out in assay [13]: Pselectin, SELP (gene 6403)
The experiment in a line: BSK_4H_Pselectin: BioMAP Diversity Plus: 4H Assay for Pselectin Biomarker Activity (AID 2283026). As to conditions: primary human endothelial cells (HUVEC); actives raise or lower the signal. In short, it runs like this:
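ELISA of surface P-selectin on HUVEC, 24 h after dosing, with parallel SRB staining (0.1% after 10% TCA fixation, 560 nm) for overt cytotoxicity. Activity fitted in both directions relative to DMSO.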

Assay [14] in a line: BSK_4H_SRB: Viability Assessment in the BioMAP Diversity Plus: 4H Assay (AID 2283027).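 Also: cells exposed to compound for 24 h before staining.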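 As to AC50: curves fitted both ways versus DMSO so AC50 may be loss or gain.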 The conditions noted are these: primary human endothelial cells (HUVEC). In short, it runs like this:
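Cytotoxicity read-out in primary human endothelial cells: after 24 h compound exposure, cells were TCA-fixed (10%), stained with 0.1% SRB and absorbance taken at 560 nm. Values fitted in both directions relative to DMSO.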

A short description of assay [15]: BSK_BE3C_SRB: Viability Assessment in the BioMAP Diversity Plus: BE3C Assay (AID 2283028). As to conditions: primary human bronchial epithelial cells. In short, it runs like this:
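Human primary bronchial epithelial cells were exposed to test chemicals for 24 h. Total protein in parallel cultures was then measured by staining with 0.1% sulforhodamine B after 10% TCA fixation, with absorbance read at 560 nm. Activity was fitted bidirectionally against DMSO.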

Read-out in assay [16]: Thrombomodulin, THBD (gene 7056)
The assay is described as follows: BSK_3C_Thrombomodulin: BioMAP Diversity Plus: 3C Assay for Thrombomodulin Biomarker Activity (AID 2283029). The conditions noted are these: primary human endothelial cells (HUVEC); actives raise or lower the signal. In short, it runs like this:
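ELISA measurement of thrombomodulin on HUVEC surface 24 h after chemical dosing; activity fitted in both directions relative to DMSO vehicle.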

Read-out in assay [17]: Urokinase-type plasminogen activator receptor (uPAR), PLAUR (gene 5329)
The experiment in a line: BSK_4H_uPAR: BioMAP Diversity Plus: 4H Assay for Urokinase-type plasminogen activator receptor (uPAR) Biomarker Activity (AID 2283030). As to conditions: primary human endothelial cells (HUVEC); actives raise or lower the signal. In short, it runs like this:
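Primary human umbilical vein endothelial cells were exposed to chemical for 24 h before cell-surface uPAR was quantified by ELISA. Activity was fitted bidirectionally against the DMSO negative control baseline.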

Read-out in assay [18]: Vascular endothelial growth factor receptor 2 (Homo sapiens) (UniProt P35968)
The assay is described as follows: BSK_4H_VEGFRII: BioMAP Diversity Plus: 4H Assay for Vascular endothelial growth factor receptor 2 (VEGFR2) Biomarker Activity (AID 2283031).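 As to AC50: cell-surface VEGFR2 protein level quantified by ELISA.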 As to conditions: primary human endothelial cells (HUVEC); actives raise or lower the signal. In short, it runs like this: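 Primary human umbilical vein endothelial cells in the BioMAP 4H system were dosed with test chemical, and 24 h later VEGFRII was measured by ELISA. Activity was fitted bidirectionally against DMSO as negative control and baseline.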

Read-out in assay [19]: Human Leukocyte Antigen - DR isotype (HLADR), HLA-DRA (gene 3122)
The experiment in a line: BSK_BE3C_HLADR: BioMAP Diversity Plus: BE3C Assay for Human Leukocyte Antigen - DR isotype (HLADR) Biomarker Activity (AID 2283032). As to conditions: primary human bronchial epithelial cells; actives raise or lower the signal. In short, it runs like this: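 Cell-surface HLA-DR ELISA readout at 24 h after dosing in the BE3C primary human lung bronchial epithelial system; gain or loss of signal against DMSO, with parallel sulforhodamine B staining of total protein for overt cytotoxicity.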

Assay [20] addresses human Thyroid Receptor alpha (THRa1), THRA (gene 7067) (UniProt P10827). The assay is described as follows: ATG_THRa1_TRANS: Attagene TRANS-FACTORIAL HepG2 Assay for human Thyroid Receptor alpha (THRa1) (AID 2283014; active = hit-call score of the fitted dose curve at least 0.9, where 1 is the maximum). In short, it runs like this: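 HepG2 cells transiently transfected with multiplexed GAL4-UAS reporter units for exogenous chimeric THRa1-Gal4; reporter mRNA measured 24 h after dosing by RT-PCR, 6-FAM labelling, HpaI digestion and capillary electrophoresis. Gain-of-signal fitted versus DMSO baseline.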

Sequence of human Thyroid Receptor alpha (THRa1), THRA (gene 7067) (P10827 whole entry, looked up, the tested form may be a part): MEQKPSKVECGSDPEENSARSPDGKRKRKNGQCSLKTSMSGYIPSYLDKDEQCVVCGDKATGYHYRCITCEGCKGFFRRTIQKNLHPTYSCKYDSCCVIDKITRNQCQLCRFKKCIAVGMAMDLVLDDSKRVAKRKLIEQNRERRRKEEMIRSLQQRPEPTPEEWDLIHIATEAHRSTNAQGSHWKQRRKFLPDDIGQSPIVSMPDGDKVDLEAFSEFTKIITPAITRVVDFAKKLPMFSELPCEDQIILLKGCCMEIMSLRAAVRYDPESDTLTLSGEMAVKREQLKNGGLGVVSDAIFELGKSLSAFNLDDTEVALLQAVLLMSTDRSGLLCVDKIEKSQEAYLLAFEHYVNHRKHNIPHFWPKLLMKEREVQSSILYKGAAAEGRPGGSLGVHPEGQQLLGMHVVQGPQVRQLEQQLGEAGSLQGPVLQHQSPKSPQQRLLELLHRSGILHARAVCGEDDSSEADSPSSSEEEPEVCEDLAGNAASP
Sequence of human Vitamin D Receptor (VDR), VDR (gene 7421) (P11473 whole entry, looked up, the tested form may be a part): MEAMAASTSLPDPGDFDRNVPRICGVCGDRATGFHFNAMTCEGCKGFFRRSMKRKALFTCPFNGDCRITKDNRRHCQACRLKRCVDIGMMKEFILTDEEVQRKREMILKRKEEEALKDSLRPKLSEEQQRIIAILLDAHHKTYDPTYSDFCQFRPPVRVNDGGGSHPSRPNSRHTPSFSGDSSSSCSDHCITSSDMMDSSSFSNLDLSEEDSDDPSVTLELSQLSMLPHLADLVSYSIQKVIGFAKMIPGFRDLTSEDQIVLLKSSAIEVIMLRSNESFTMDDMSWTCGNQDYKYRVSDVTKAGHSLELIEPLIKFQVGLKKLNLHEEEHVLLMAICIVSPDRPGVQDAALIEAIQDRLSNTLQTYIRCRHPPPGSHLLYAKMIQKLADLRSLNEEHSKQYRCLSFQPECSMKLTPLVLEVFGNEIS
Sequence of E-selectin (Homo sapiens) (P16581 whole entry, looked up): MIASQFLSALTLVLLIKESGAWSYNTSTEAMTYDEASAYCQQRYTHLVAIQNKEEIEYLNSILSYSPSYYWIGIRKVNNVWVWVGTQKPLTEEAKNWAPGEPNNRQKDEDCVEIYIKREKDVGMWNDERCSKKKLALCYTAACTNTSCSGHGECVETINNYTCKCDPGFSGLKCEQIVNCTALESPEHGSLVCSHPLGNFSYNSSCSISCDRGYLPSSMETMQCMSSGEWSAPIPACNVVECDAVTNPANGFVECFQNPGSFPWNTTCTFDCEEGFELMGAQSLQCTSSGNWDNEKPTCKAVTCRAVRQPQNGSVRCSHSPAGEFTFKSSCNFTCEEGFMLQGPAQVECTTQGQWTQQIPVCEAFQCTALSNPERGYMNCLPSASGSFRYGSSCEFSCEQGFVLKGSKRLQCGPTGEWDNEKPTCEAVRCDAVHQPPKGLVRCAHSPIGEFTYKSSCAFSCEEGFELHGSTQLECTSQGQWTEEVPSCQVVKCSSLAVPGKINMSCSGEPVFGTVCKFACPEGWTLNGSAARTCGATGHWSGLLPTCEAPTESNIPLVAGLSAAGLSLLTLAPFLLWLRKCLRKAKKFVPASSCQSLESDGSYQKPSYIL

On to `C=CC(=O)OCCCCCC(C)C`, for which the result in assay [1], in assay [2], in [3], in assay [4], in assay [5] and in assay [6] was inactive. Besides, the result in assay [7], in assay [8], in assay [9], in assay [10], in assay [11] and in [12] was inactive. The result in [13], in [14], in assay [15], in [16], in assay [17] and in assay [18] was inactive. In assay [19], the outcome was inactive.

For `CN(C)P(=O)(N(C)C)N(C)C`, the outcome in assay [20] was inactive.

In the case of `CCC[CH2][Sn]([Cl])([Cl])[Cl]`, the compound was classed as inactive in assay [20].

As for `CC(=O)C=C(C)C`, the result in assay [1] and in assay [9] was inactive.

With `COc1cc(OC)nc(NC(=O)NS(=O)(=O)c2ncccc2C(=O)N(C)C)n1`, the result in assay [1], in [2], in [3], in assay [4], in assay [5] and in assay [6] was inactive. The result in [7], in assay [8], in assay [10], in assay [11], in assay [12] and in assay [13] was inactive. For the same compound, the outcome in [14], in assay [15], in assay [16], in assay [17], in [18] and in assay [19] was inactive.

Take `ClC1=C(Cl)[C@]2(Cl)[C@H]3[C@H]([C@H]4C=C[C@H]3C4)[C@@]1(Cl)C2(Cl)Cl`: the outcome in [20], in assay [2], in [3], in [7], in assay [8] and in assay [9] was inactive. The outcome in assay [11], in assay [14], in [15] and in [17] was inactive. In addition, the concentration at half-maximal activity (AC50) was 3.97 µM (active) in assay [4]; 0.748 µM (active) in [5]; 8.54 µM (active) in [6]; 7.55 µM (active) in assay [10]; 13.6 µM (active) in assay [12]; 7.17 µM (active) in assay [13]. Besides, the AC50 in assay [18] was 2.01 µM (active); in assay [19], 13.1 µM (active).

Regarding `COc1ccc(C=O)cc1OC`, the call in assay [20] was inactive.

As to `CC(=[OH+])/C=C(/C)[O-].CC(=[OH+])/C=C(/C)[O-].CC(=[OH+])/C=C(/C)[O-].[Fe]`, in [20], the compound was called inactive.

For the compound `COP(=S)(OC)Oc1c(Cl)cc(C)cc1Cl`, the concentration at half-maximal activity (AC50) is 22 µM (active) in assay [1]; 29 µM (active) in assay [2]; 31.4 µM (active) in assay [4]; 3.97 µM (active) in [5]; 20 µM (active) in [6]; 30.3 µM (active) in assay [10]. Also, the AC50 was 37.5 µM (active) in assay [12], 33.4 µM (active) in assay [13] and 20 µM (active) in assay [14]. The outcome in [3], in assay [7], in assay [8], in [9], in assay [11] and in assay [15] was inactive. For the same compound, the result in assay [17], in assay [18] and in [19] was inactive.

Take `CCOP(=S)(OCC)SCCS(=O)(=O)CC`: the result in assay [20], in assay [2], in assay [3], in assay [4], in assay [5] and in assay [6] was inactive. Besides, the result in assay [7], in [8], in [9], in assay [10], in assay [11] and in assay [12] was inactive. The outcome in assay [13], in assay [14], in assay [15], in assay [17], in assay [18] and in assay [19] was inactive.

By AC50 is commonly meant the concentration at which the activity in the assay is half-maximal.
